Measurements: the supplement of paper PMC10127200
“And” between values parts separate entries of the source, which are not always exact repeats. Identical values can stand only once. Counter-ions that a name gives are not always drawn.

Key:
Assay in all cases: Euclidean distance of Cell Painting phenotypic profile (signed KS, 77 features) to DMSO centroid (dimensionless distance); 5 or 10 uM (library dependent); higher = stronger phenotypic change vs DMSO (phenoactivity)
Settings in all cases: 48 h
[1] = tested on: 786-O
Summary of the method: (§1)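 Library compounds were applied at 10 or 5 uM, depending on the library, with 0.1% DMSO final, for 48 h to five cancer lines and a healthy fibroblast line. After staining, cells were imaged confocally at 20X across 9 fields per well, and Harmony extracted 77 features, each scored as a signed Kolmogorov-Smirnov statistic against vehicle wells on the same plate. Phenoactivity is the Euclidean distance between each profile and the median vehicle profile, with profiles first plate-position corrected, correlation-weighted and averaged over replicates at the top dose.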

[2] = tested on: A549
Summary of the method: as §1

[3] = tested on: DU145
Summary of the method: as §1

[4] = tested on: FB
Summary of the method: as §1

[5] = tested on: HEPG2
Summary of the method: as §1

[6] = tested on: OVCAR4
Summary of the method: as §1

| Compound | Euclidean distance [1] | Euclidean distance [2] | Euclidean distance [3] | Euclidean distance [4] | Euclidean distance [5] | Euclidean distance [6] |
| --- | --- | --- | --- | --- | --- | --- |
| Nc1nc2[nH]cc(CCc3ccc(C(=O)N[C@@H](CCC(=O)O)C(=O)O)cc3)c2c(=O)[nH]1 [Pemetrexed] | 1.73 | 2.69 | 1.14 | 0.521 | 1.85 | 3.1 |
| CC(C)[C@@H](C)/C=C/[C@@H](C)[C@H]1CC[C@H]2C3=CC=C4C[C@@H](O)CC[C@]4(C)[C@H]3CC[C@]12C [Ergosterol] | 1.2 | 1.36 | 1.1 | 0.707 | 0.946 | 1.17 |
| O=C1NC(=O)C(c2ccccc2[N+](=O)[O-])=C1Nc1ccc(O)c(Cl)c1 | 1.2 | 0.916 | 0.978 | 0.936 | 0.886 | 1.1 |
| CCCCC1C(=O)N(c2ccccc2)N(c2ccccc2)C1=O [Phenylbutazone] | 0.905 | 0.759 | 1.5 | 1.25 | 0.482 | 1 |
| Cc1cc(/C=C/c2ccc3cc(N(C)C)ccc3[n+]2C)c(C)n1-c1ccccc1 [pyrvinium] | 5.7 | 4.29 | 5.05 | 6.77 | 3.9 | 5.35 |
| Nc1nc(/C(=C/CC(=O)O)C(=O)N[C@@H]2C(=O)N3C(C(=O)O)=CCS[C@H]23)cs1 [Ceftibuten dihydrate] | 1.22 | 0.568 | 1.24 | 1.2 | 1.17 | 0.987 |
| CCn1cc(C(=O)O)c(=O)c2ccc(C)nc21 [Nalidixic acid] | 1.33 | 0.755 | 1.12 | 1.07 | 0.602 | 1.5 |
| O=c1[nH]cnc2c1ncn2[C@H]1CC[C@@H](CO)O1 [Didanosine] | 1.21 | 1.3 | 1.12 | 0.891 | 0.649 | 0.793 |
| O=C(Oc1ccccc1C(=O)O)c1ccccc1O [Sasapyrine] | 0.578 | 0.394 | 0.556 | 0.969 | 0.413 | 1.18 |
| Cc1cc(N2CCN([C@@H]3CN[C@H](C(=O)N4CCSC4)C3)CC2)n(-c2ccccc2)n1 [Teneligliptin hydrobromide] | 1.1 | 1.09 | 2.06 | 1.2 | 1.21 | 1.33 |
| O=C(OCC(O)CO)c1ccccc1Nc1ccnc2cc(Cl)ccc12 (configuration not stated) [Glafenine HCl] | 1.07 | 0.79 | 0.824 | 1.52 | 0.968 | 1.04 |
| CC(=O)OCC1=C(C(=O)O)N2C(=O)[C@@H](NC(=O)CSC(=NC(C)C)NC(C)C)[C@H]2SC1 [Cefathiamidine] | 1.48 | 0.7 | 1.41 | 0.888 | 0.62 | 1.82 |
| CC1(COc2ccc3c(c2)ncn3-c2ccc3cccc(N4CCC(N)CC4)c3n2)COC1 | 3.62 | 3.9 | 3.27 | 3.75 | 3.6 | 3.78 |
| CCNC(=O)[C@@H]1CCCN1C(=O)[C@H](CCCN=C(N)N)NC(=O)[C@H](CC(C)C)NC(=O)[C@@H](C)NC(=O)[C@H](Cc1ccc(O)cc1)NC(=O)[C@H](CO)NC(=O)[C@H](Cc1c[nH]c2ccccc12)NC(=O)[C@H](Cc1cnc[nH]1)NC(=O)[C@@H]1CCC(=O)N1 [Alarelin Acetate] | 0.728 | 1.38 | 0.974 | 2.05 | 1.87 | 1.24 |
| C=CC(=O)Nc1cc2c(Nc3ccc(F)c(Cl)c3)ncnc2cc1OCCCN1CCOCC1 [Canertinib (CI-1033)] | 1.57 | 2.51 | 1.4 | 1.25 | 0.69 | 2.05 |
| CCCCOC(=O)c1ccc(N)cc1 [Butamben] | 1.09 | 0.881 | 0.906 | 1.05 | 0.737 | 1.03 |
| COc1cc(CCc2cc(NC(=O)c3ccc(N4CC(C)NC(C)C4)cc3)n[nH]2)cc(OC)c1 (configuration not stated) | 1.7 | 1.94 | 1.5 | 3.59 | 2.79 | 1.46 |
| CCCC(=O)Nc1ncnc2c1ncn2[C@@H]1O[C@@H]2COP(=O)(O)O[C@H]2[C@H]1OC(=O)CCC [Dibutyryl-cAMP (Bucladesine)] | 1.05 | 0.792 | 0.663 | 0.745 | 0.883 | 1.53 |
| NC(=O)c1cnc(N[C@@H]2CCCC[C@@H]2N)nc1Nc1cccc(-n2nccn2)c1 | 1.35 | 2.72 | 1.89 | 2.25 | 2.24 | 2.83 |
| Cc1c(-c2ccc(O)cc2)n(Cc2ccc(OCCN3CCCCCC3)cc2)c2ccc(O)cc12 [Bazedoxifene Acetate] | 4.76 | 4.78 | 3.21 | 4.56 | 4.37 | 3.76 |
| C[C@@H]1CCN(C(=O)CC#N)C[C@@H]1N(C)c1ncnc2[nH]ccc12 | 0.925 and 0.548 | 0.553 and 0.511 | 1.04 and 0.639 | 0.618 and 0.551 | 0.886 and 0.785 | 0.908 and 0.677 |
| CCCCCCCCCCCCCCCCCC(=O)O [Stearic acid] | 1.24 | 1.11 | 0.794 | 1.08 | 0.463 | 0.768 |
| O=C(O)CC1CC(c2ccccc2)=NO1 (configuration not stated) | 0.76 | 1.81 | 1.27 | 1.31 | 0.596 | 0.844 |
| CN1C(C(=O)Nc2ccccn2)=C(O)c2ccccc2S1(=O)=O [Piroxicam] | 0.732 | 0.909 | 0.966 | 0.725 | 1.06 | 0.704 |
| O=C(c1ccc(OCCCc2c[nH]cn2)cc1)C1CC1 [Ciproxifan] | 1.15 | 1.15 | 1.03 | 0.829 | 0.908 | 1.15 |
| COc1cc(CNC(=O)CCCC/C=C\C(C)C)ccc1O [Zucapsaicin] | 0.772 | 0.503 | 0.672 | 0.743 | 0.98 | 1.01 |
| O=C(Nc1nc2cccc(-c3ccc(CN4CCS(=O)(=O)CC4)cc3)n2n1)C1CC1 [Filgotinib (GLPG0634)] | 0.844 | 0.922 | 1.29 | 1.45 | 2.21 | 1.22 |
